Calls of active or inactive are those of the source.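 How the source made its calls, unless noted: active means superoxide response below 65% of plate, a cut near 3 SD across the whole screen; inactive means the rest.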
How the values were obtained:
[1] = inhibitors of CD8+ T cell-vesicle binding, pilot screen, LFA-1/ICAM-1 modulator project, MLPCN validation set, flow cytometry (AID 2523;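 active means response below a set limit, under 55% cells CD8-positive and vesicle-bound, and CD8 cells' 90th-percentile brightness under 279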;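 on vesicle binding response: mean PE anti-B7-1 fluorescence of CD8+ cells relative to row control; 100% = QL9-loaded vesicles with DMSO vehicle in the same plate row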); conditions: 2C mouse CD8+ T cells, at 7 µM, stronger effect = lower value; double positive events: measured here: CD8+/vesicle+ event percentage
[2] = biological target: Integrin beta-1 (Homo sapiens) + Integrin alpha-4 (Homo sapiens) (UniProt P13612+P05556); assay: inhibition of HUTS-21 binding to VLA-4, pilot screen, VLA-4 allosteric modulator project, U937 cells, HUTS-21 mAb, flow cytometry, validation set (AID 2674;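 active means inhibition above 50%, about 3 SD of the validation set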;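 further: antibody binding induced by the VLA-4 ligand LDV present at three times its Kd; 0% = LDV ligand with antibody and no compound and 100% = antibody without LDV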); conditions: HUTS-21 LIBS mAb binding, at 6.7 µM, stronger effect = higher value, binding induced by LDV ligand
[3] = superoxide lowering in aged yeast cells, pilot screen, validation compound set (AID 2706);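 further: yeast exposed to compound for one week at 30 degrees C before staining; 100% = mean of all compound wells on the same plate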; conditions: S. cerevisiae aging, superoxide DHE fluorescence; at 10 µM, stronger effect = lower value
[4] = biological target: Beta-adrenergic receptor kinase 1 (Homo sapiens) (UniProt P25098); assay: GRK2 binders displacing RNA aptamer, biochemical, validation, human GRK2, bead flow cytometry (AID 488806;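 active means aptamer binding inhibition above 30%, about 3 SD of noise from non-fluorescent compounds; inactive means inhibition at or below 30%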); conditions: bead-bound GRK2, FAM-aptamer displacement, at 10 µM, stronger effect = higher value
[5] = biological target: AP-2 complex subunit beta (Homo sapiens) (UniProt P63010); assay: inhibitors of arrestin peptide binding to AP2, pilot screen, biochemical, validation set, GST-AP2 beads, flow cytometry (AID 504541;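 active means inhibition above 54%, about 3 SD of non-fluorescent compounds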;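 further: AP2 carries R879A mutation and is captured from E. coli lysate; bead-bound FITC arrestin peptide fluorescence measuring arrestin peptide binding to AP2; 0% = DMSO wells and 100% = excess unlabeled arrestin peptide control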); conditions: FITC arrestin peptide, at 10 µM, stronger effect = higher value, AP2 beta2 appendage fragment, R879A mutant
[6] = yeast V-ATPase proton transport modulators, S. cerevisiae, pHLuorin, HTS validation (AID 504600; in the data active means response above about 15%;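 further: plate controls were DMSO for no effect and reference compound for full effect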); conditions: S. cerevisiae pHLuorin cytosolic pH, at 10 µM, stronger effect = higher value
[7] = tested on: anti-desmoglein-3 scFv antibody binding to human DSG3; assay: inhibitors of anti-DSG3 scFv binding to DSG3, pilot screen, biochemical, validation compound set, bead-based, flow cytometry (AID 588368;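 active means binding below the plate cutoff, the plate median minus 3 SD, with a reading above zero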;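 further: signal is the median channel fluorescence of bead-bound GFP antibody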); conditions: Protein G beads, DSG3-Fc, scFv-GFP binding, at 10 µM, stronger effect = lower value
[8] = inhibitors of fungal efflux pumps CDR1, CDR2, MDR1, pilot screen, validation compound set, multiplex, phenotypic (AID 588506;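 active means efflux inhibition above 0.42, the validation set average plus 4 SD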;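 further: Nile Red retained in cells so higher fluorescence means more efflux inhibition; 0 = negative control wells and 1 = enniatin B 25 µM full block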); conditions: S. cerevisiae pump-expressing triplex, Nile Red efflux flow cytometry; at 10 µM; stronger effect = higher value; the pumps come from Candida albicans
[9] = biological target: ATP-binding cassette sub-family B member 6 (Homo sapiens) (UniProt Q9NP58); assay: ABCB6 transporter inhibitors, pilot screen, K562-ABCB6 cells, flow cytometry, validation set (AID 588550;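 active means inhibition above the screen-wide mean plus 3 SD, about 51%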;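 further: 0% = DMSO wells and 100% = benzethonium chloride 70 µM positive control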); conditions: K562-ABCB6 porphyrin accumulation, 1 h, at 10 µM, stronger effect = higher value
[10] = promoters of myeloid differentiation in arrested cells, primary screen, cell-based, GFP/MAC1 double positive, flow cytometry, validation set (AID 588685;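 active means differentiation response of at least 50%, scaled between solvent and reference control, from cells with both markers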;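 further: compound exposure lasts four days before antibody staining and flow analysis; 0% = DMSO wells and 100% = 5 µM fulvestrant positive control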); conditions: ER-HoxA9 marrow cells, stronger effect = higher value, normalized: vehicle 0, fulvestrant 100

Integrin beta-1 (Homo sapiens) + Integrin alpha-4 (Homo sapiens), sequence (P05556 whole entry, looked up): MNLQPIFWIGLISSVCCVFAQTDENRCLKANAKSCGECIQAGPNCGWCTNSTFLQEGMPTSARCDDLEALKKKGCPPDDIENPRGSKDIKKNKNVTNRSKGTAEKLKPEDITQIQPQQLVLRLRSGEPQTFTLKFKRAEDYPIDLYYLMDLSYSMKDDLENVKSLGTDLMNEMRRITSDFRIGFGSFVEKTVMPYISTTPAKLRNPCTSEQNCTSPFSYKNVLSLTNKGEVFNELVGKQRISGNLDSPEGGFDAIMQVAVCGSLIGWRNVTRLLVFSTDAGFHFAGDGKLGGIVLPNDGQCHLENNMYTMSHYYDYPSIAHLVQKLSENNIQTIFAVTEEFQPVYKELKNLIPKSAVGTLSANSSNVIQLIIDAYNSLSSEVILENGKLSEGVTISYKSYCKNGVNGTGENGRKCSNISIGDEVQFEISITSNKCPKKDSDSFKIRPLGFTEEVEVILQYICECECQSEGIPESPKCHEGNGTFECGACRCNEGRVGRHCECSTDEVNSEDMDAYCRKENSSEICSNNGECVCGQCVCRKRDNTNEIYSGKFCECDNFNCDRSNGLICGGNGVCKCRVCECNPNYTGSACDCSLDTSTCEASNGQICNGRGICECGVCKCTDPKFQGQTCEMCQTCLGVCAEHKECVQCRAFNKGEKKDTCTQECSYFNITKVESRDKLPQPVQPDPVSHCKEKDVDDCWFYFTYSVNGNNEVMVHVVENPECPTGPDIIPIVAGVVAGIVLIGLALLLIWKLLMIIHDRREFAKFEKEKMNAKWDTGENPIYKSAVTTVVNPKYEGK
Integrin beta-1 (Homo sapiens) + Integrin alpha-4 (Homo sapiens), sequence (P13612 whole entry, looked up): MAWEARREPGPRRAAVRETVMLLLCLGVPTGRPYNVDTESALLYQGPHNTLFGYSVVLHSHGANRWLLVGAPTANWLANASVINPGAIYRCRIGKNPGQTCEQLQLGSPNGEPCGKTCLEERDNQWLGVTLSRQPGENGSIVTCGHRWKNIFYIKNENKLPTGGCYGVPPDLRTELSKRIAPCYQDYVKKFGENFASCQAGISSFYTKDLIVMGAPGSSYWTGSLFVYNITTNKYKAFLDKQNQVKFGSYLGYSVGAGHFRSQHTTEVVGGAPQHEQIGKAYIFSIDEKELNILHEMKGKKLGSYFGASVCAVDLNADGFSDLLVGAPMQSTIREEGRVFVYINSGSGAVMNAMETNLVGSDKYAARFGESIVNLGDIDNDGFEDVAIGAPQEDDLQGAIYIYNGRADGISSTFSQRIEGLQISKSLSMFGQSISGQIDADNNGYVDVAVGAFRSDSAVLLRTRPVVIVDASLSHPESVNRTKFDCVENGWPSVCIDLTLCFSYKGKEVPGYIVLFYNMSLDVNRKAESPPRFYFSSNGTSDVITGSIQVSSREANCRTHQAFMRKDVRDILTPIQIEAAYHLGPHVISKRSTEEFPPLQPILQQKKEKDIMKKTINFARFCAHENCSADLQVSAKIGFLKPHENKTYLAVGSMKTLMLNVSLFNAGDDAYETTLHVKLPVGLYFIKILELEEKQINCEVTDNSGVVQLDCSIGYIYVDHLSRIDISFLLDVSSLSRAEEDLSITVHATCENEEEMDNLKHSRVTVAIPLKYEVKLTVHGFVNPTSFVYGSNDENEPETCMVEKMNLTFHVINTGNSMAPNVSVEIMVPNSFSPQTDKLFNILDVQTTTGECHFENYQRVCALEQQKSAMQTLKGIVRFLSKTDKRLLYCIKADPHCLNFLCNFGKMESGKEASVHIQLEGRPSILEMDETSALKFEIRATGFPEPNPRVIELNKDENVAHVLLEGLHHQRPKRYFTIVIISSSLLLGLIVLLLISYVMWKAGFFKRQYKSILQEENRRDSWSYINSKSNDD
Beta-adrenergic receptor kinase 1 (Homo sapiens), sequence (P25098 whole entry, looked up): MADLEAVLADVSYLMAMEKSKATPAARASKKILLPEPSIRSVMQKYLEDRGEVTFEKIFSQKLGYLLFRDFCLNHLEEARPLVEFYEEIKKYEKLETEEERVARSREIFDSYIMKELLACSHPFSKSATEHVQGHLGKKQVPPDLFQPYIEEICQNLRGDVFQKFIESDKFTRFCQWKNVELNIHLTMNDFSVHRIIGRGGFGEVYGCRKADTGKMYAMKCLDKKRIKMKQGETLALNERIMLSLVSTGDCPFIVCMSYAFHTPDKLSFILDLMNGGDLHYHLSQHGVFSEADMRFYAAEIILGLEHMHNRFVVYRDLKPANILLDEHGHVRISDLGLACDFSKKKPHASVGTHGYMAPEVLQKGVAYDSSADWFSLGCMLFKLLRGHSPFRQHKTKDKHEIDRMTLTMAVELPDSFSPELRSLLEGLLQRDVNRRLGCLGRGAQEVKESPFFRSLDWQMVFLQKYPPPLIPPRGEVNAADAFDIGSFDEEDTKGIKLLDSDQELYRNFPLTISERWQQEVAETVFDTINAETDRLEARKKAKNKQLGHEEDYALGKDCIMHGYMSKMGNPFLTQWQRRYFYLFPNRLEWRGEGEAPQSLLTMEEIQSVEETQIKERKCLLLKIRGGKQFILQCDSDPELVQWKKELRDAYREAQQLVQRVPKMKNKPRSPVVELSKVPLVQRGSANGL
ATP-binding cassette sub-family B member 6 (Homo sapiens), sequence (Q9NP58 whole entry, looked up): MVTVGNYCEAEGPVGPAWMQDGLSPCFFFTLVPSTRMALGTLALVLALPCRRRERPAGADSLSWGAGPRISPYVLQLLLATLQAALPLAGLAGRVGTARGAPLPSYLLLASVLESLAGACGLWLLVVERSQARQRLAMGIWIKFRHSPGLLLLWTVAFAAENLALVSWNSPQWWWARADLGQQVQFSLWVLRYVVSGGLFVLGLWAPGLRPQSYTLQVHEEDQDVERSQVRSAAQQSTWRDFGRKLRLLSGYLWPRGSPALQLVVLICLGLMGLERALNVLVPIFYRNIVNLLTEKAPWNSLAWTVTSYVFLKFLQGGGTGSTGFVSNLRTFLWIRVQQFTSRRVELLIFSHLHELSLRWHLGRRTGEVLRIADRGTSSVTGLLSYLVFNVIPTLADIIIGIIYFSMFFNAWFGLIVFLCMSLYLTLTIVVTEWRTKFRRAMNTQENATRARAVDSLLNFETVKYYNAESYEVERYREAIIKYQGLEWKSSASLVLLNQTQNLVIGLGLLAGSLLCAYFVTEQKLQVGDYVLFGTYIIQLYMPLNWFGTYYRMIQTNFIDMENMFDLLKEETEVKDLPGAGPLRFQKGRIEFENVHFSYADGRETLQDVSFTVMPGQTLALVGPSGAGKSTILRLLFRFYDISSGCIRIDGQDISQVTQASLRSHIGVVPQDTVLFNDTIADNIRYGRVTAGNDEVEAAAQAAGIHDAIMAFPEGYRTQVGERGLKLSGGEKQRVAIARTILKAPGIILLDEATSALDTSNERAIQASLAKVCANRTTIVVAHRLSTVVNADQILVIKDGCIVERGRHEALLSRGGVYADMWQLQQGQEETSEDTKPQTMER
AP-2 complex subunit beta (Homo sapiens), sequence (P63010 whole entry, looked up, the tested form may be a part, one chain of several): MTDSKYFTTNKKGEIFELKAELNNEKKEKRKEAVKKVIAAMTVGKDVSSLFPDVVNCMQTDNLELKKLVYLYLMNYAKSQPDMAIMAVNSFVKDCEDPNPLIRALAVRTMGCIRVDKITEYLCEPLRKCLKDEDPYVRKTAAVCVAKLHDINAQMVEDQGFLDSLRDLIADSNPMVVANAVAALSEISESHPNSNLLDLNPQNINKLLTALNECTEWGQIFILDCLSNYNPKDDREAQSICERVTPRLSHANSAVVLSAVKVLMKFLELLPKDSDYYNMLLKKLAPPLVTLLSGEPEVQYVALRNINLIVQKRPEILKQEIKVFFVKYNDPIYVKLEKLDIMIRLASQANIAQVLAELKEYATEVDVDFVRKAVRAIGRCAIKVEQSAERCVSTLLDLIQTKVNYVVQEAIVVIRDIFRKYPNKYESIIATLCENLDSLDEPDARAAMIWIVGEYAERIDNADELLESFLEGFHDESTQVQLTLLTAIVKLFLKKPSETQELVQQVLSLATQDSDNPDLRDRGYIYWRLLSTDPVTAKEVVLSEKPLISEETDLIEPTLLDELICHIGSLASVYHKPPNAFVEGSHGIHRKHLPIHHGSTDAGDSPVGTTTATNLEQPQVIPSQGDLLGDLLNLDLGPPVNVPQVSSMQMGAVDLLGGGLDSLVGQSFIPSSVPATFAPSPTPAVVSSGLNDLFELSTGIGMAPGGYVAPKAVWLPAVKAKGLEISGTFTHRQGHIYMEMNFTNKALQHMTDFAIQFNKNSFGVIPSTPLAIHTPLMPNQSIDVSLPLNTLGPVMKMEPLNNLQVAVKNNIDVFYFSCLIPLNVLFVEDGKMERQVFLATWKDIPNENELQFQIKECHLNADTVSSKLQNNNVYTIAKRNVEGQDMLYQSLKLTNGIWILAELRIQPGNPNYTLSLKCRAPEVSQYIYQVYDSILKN

C[C@]12CCC(=O)C=C1CC[C@@H]1[C@@H]2CC[C@@]2(C)[C@H]1CC[C@]2(O)C(=O)CO
inactive: vesicle binding response [1] 143% | inhibition [2] 5.36% | superoxide response (% of plate) [3] 96.8% | aptamer binding inhibition [4] 4% | inhibition [5] -3.62% | response [6] 1.37% | binding (% of control) [7] 96.2% | efflux inhibition (fraction of control) [8] -0.31 | inhibition [9] 4% | differentiation response [10] -3.43%
54.2%: double positive events [1]

CC1(C)CC(CC(=O)Nc2nccs2)(c2ccccc2)CCO1 (configuration not stated)
51.5%: double positive events [1]
inactive: vesicle binding response [1] 182% | inhibition [2] 4.42% | superoxide response (% of plate) [3] 103% | aptamer binding inhibition [4] -7% | inhibition [5] -9.2% | response [6] 5.11% | binding (% of control) [7] 96.4% | efflux inhibition (fraction of control) [8] 0.18 | inhibition [9] 8% | differentiation response [10] 1.41%

O=C(O)C[C@@H](O)C(=O)O
inactive: vesicle binding response [1] 193% | inhibition [2] 0.69% | superoxide response (% of plate) [3] 104% | aptamer binding inhibition [4] 2% | inhibition [5] -10.9% | response [6] -4.82% | binding (% of control) [7] 102% | efflux inhibition (fraction of control) [8] -0.2 | inhibition [9] 4% | differentiation response [10] 6.26%
56.6%: double positive events [1]

CC[C@H](CO)NCCN[C@H](CC)CO
56.6%: double positive events [1]
inactive: vesicle binding response [1] 193% | inhibition [2] -2.11% | superoxide response (% of plate) [3] 112% | aptamer binding inhibition [4] -2% | inhibition [5] -14.5% | response [6] 2.83% | binding (% of control) [7] 112% | efflux inhibition (fraction of control) [8] 0.06 | inhibition [9] 12% | differentiation response [10] -19.6%

COc1ccc(CNC(=O)c2cc3c(=O)n4ccccc4nc3n(Cc3cccnc3)c2=N)cc1
60.5%: double positive events [1]
inactive: vesicle binding response [1] 131% | inhibition [2] -2.11% | superoxide response (% of plate) [3] 92.2% | aptamer binding inhibition [4] -6% | inhibition [5] -0.26% | response [6] 3.99% | binding (% of control) [7] 112% | efflux inhibition (fraction of control) [8] 0.22 | inhibition [9] 4% | differentiation response [10] -9.89%

O=C1CC(c2ccc(F)cc2)Cc2nc(NCC3CCCO3)ncc21 (configuration not stated)
inactive: vesicle binding response [1] 192% | inhibition [2] 6.29% | superoxide response (% of plate) [3] 99.1% | aptamer binding inhibition [4] 3% | inhibition [5] -9.45% | response [6] -2.69% | binding (% of control) [7] 99.8% | efflux inhibition (fraction of control) [8] -0.12 | inhibition [9] 7% | differentiation response [10] 38.5%
55.2%: double positive events [1]

O=C(NCC1CCCCN1)c1cc(OCC(F)(F)F)ccc1OCC(F)(F)F (configuration not stated)
51.3%: double positive events [1]
inactive: vesicle binding response [1] 183% | inhibition [2] 1.62% | superoxide response (% of plate) [3] 102% | aptamer binding inhibition [4] -3% | inhibition [5] -20.4% | response [6] 0.89% | binding (% of control) [7] 103% | efflux inhibition (fraction of control) [8] -0.05 | inhibition [9] 14% | differentiation response [10] -8.27%

Source: PubChem BioAssay
